Reference: PubChem BioAssay (Tox21)
Records with an inconclusive call do not appear. The source made the active and inactive calls. Unless noted, calls follow the shape of the dose curve; as a rule, active = well fitted curve in the direction sought with a large enough effect in the repeat runs; inconclusive = weak or mixed curves; inactive = no such curve, though single readings can be large; an effect the other way counts as inactive or inconclusive.

Key:
[1] = qHTS assay to identify small molecule agonists of the hypoxia (HIF-1) signaling pathway - cell viability counter screen (AID 1224844; calls by dose curve; also: nearly all actives have a fitted effect of over 50% in size; also: potency is read from the fitted curve at half-maximal effect)
Procedure, shortened: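 Cytotoxicity measured by CellTiter-Glo ATP luminescence in the wells also read for beta-lactamase signal. Cells were HRE-bla ME-180 (2,000/well, 0.5% dialyzed FBS), exposed to compounds for 17 h at 37C.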

[2] = qHTS assay to identify small molecule agonists of H2AX - cell viability counter screen (AID 1224847; calls by dose curve; also: nearly all actives have a fitted effect of over 30% in size; also: potency is read from the fitted curve at half-maximal effect)
Procedure, shortened: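 Cells plated first: CHO-K1, 1000 per well in 10% FBS medium, incubated overnight at 37C. Then 15-point compound titration added (final DMSO 0.76%) for 3 hr. Finally CellTiter-Glo added and luminescence read.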

[3] = qHTS assay to identify small molecule antagonists of the estrogen related receptor (ERR) signaling pathway from Tox21 library (AID 1224848); also: potency is read from the fitted curve at half-maximal effect; nearly all actives have a fitted effect of over 50% in size
Procedure, shortened: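 Quantitative high-throughput format: ERR reporter cells (2,000/well) pre-incubated 6 h, treated 18 h at 37 C with compounds in DMSO alongside positive and negative controls, then read by ONE-Glo luminescence.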

[4] = qHTS assay to identify small molecule agonists of the estrogen related receptor (ERR) signaling pathway from Tox21 library (AID 1224849; calls by dose curve; also: % is scaled to controls: 0 for no effect and ±100 for the full control effect; nearly all actives have a fitted effect of over 15% in size); conditions: ERR reporter cell line, ONE-Glo luciferase, 18 h; at 92.4 µM (top of the series) unless noted
Procedure, shortened: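 Luminescent agonist read-out (One-Glo, 30-minute room-temperature incubation) following 18-hour compound treatment at 37 C of the ERR cell line, which had been plated 6 hours before dosing.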

[5] = qHTS RealTime-Glo MT Cell Viability Assay in HepG2 cells - 24 hour (AID 1224867); also: nearly all actives have a fitted effect of over 50% in size; also: potency is read from the fitted curve at half-maximal effect; as to activity change, negative = cytotoxicity: % is scaled to controls: 0 for no effect and ±100 for the full control effect
Procedure, shortened: (§1)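 HepG2 cells were seeded at 600 cells/well together with NanoLuc luciferase and a cell-permeant prosubstrate, preincubated 5 h at 37 C/5% CO2, then pin-dosed with compounds in DMSO. Nonlytic luminescence from viable cells was read at each time point.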

[6] = qHTS RealTime-Glo MT Cell Viability Assay in HEK293 cells - 32 hour (AID 1224868); also: nearly all actives have a fitted effect of over 50% in size; also: potency is read from the fitted curve at half-maximal effect
Procedure, shortened: (§2)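 HEK293 cells were seeded at 600 cells/well together with NanoLuc luciferase and cell-permeant prosubstrate, preincubated 5 h at 37 C/5% CO2, then given compound in DMSO by pintool. Luminescence from viable-cell prosubstrate reduction was read repeatedly over 40 h.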

[7] = A CellTox Green Cytotoxicity Assay to monitor cytotoxicity in HEK293 cells - 0 hour (AID 1224869)
Procedure, shortened: (§3)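 Fluorescence from a DNA-binding dye excluded by viable cells was measured repeatedly in the same HEK293 wells (600 cells/well) during continuous compound exposure at 37 C. Each assay gives one read point: 0, 8, 16, 24, 32 or 40 h.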

[8] = qHTS RealTime-Glo MT Cell Viability Assay in HepG2 cells - 40 hour (AID 1224870); also: nearly all actives have a fitted effect of over 50% in size; also: potency is read from the fitted curve at half-maximal effect; as to activity change, negative = cytotoxic: % is scaled to controls: 0 for no effect and ±100 for the full control effect
Procedure, shortened: (§4)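 HepG2 cells (600/well) mixed with RealTime-Glo MT reagent, settled 5 h at 37 C/5% CO2 before compound addition. Nonlytic NanoLuc luminescence from viable-cell prosubstrate reduction read repeatedly during 40 h treatment at 37 C.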

[9] = qHTS RealTime-Glo MT Cell Viability Assay in HepG2 cells - 8 hour (AID 1224873); also: nearly all actives have a fitted effect of over 55% in size; also: potency is read from the fitted curve at half-maximal effect
Procedure, shortened: as §4

[10] = qHTS RealTime-Glo MT Cell Viability Assay in HEK293 cells - 40 hour (AID 1224874); conditions: RealTime-Glo luminescence; max response: stronger effect = lower value; also: nearly all actives have a fitted effect of over 50% in size; also: potency is read from the fitted curve at half-maximal effect
Procedure, shortened: (§5)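 Luminescence, which tracks viable cell number through reduction of the prosubstrate to a NanoLuc substrate, was read over continuous 37 C culture. Cells (600/well) were premixed with reagent and rested 5 h before 23 nL of compound in DMSO was pinned.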

[11] = A CellTox Green Cytotoxicity Assay to monitor cytotoxicity in HepG2 cells - 16 hour (AID 1224876); also: nearly all actives have a fitted effect of over 45% in size; also: potency is read from the fitted curve at half-maximal effect; as to cytotoxicity increase: % is scaled to controls: 0 for no effect and ±100 for the full control effect
Procedure, shortened: (§6)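 Real-time cytotoxicity: fluorescence of a cell-impermeant cyanine dye binding DNA of dead HepG2 cells, measured repeatedly (0–40 h) during compound exposure at 37 C. Cells seeded 600/well with reagent, dosed after 5 h.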

[12] = qHTS RealTime-Glo MT Cell Viability Assay in HepG2 cells - 32 hour (AID 1224877); also: nearly all actives have a fitted effect of over 55% in size; also: potency is read from the fitted curve at half-maximal effect; as to activity change, negative = cytotoxic: % is scaled to controls: 0 for no effect and ±100 for the full control effect
Procedure, shortened: as §1

[13] = qHTS RealTime-Glo MT Cell Viability Assay in HEK293 cells - 0 hour (AID 1224880); also: nearly all actives have a fitted effect of over 45% in size; also: potency is read from the fitted curve at half-maximal effect
Procedure, shortened: as §5

[14] = A CellTox Green Cytotoxicity Assay to monitor cytotoxicity in HEK293 cells - 40 hour (AID 1224871); also: nearly all actives have a fitted effect of over 45% in size; also: potency is read from the fitted curve at half-maximal effect
Procedure, shortened: as §3

[15] = qHTS RealTime-Glo MT Cell Viability Assay in HEK293 cells - 16 hour (AID 1224872); also: nearly all actives have a fitted effect of over 50% in size; also: potency is read from the fitted curve at half-maximal effect
Procedure, shortened: as §2

[16] = A CellTox Green Cytotoxicity Assay to monitor cytotoxicity in HEK293 cells - 24 hour (AID 1224875); also: nearly all actives have a fitted effect of over 45% in size; also: potency is read from the fitted curve at half-maximal effect
Procedure, shortened: as §3

[17] = A CellTox Green Cytotoxicity Assay to monitor cytotoxicity in HepG2 cells - 24 hour (AID 1224878); also: nearly all actives have a fitted effect of over 45% in size; also: potency is read from the fitted curve at half-maximal effect
Procedure, shortened: as §6

[18] = A CellTox Green Cytotoxicity Assay to monitor cytotoxicity in HepG2 cells - 40 hour (AID 1224879); also: nearly all actives have a fitted effect of over 40% in size; also: potency is read from the fitted curve at half-maximal effect
Procedure, shortened: as §6

Oc1ccc(C2(c3ccc(O)cc3)CC3CC2C2CCCC32)cc1 (stereo not drawn)
inactive: activity change, positive = activation [4] -75.2% | Potency [5] | Potency [7] | Potency [8] | Potency [9] | Potency [11] | Potency [12] | Potency [13]
active: Potency [1] 33.3 µM | Potency [2] 86.2 µM | Potency [3] 58.7 µM | Potency [6] 41.9 µM | Potency [10] 41.9 µM

OC1(c2ccc(Cl)c(C(F)(F)F)c2)CCN(CCCC(c2ccc(F)cc2)c2ccc(F)cc2)CC1
active: Potency [1] 6.74 µM | Potency [2] 55.2 µM | Potency [3] 8.41 µM | Potency [5] 9.52 µM | Potency [6] 9.52 µM | Potency [8] 9.52 µM | Potency [14] 21.3 µM | Potency [15] 9.52 µM | Potency [9] 21.3 µM | Potency [10] 9.52 µM | Potency [16] 23.9 µM | Potency [11] 10.7 µM | Potency [12] 8.49 µM | Potency [17] 9.52 µM | Potency [18] 6.74 µM
inactive: Potency [7] | Potency [13]

CNc1ccc(O)cc1
inactive: activity change, positive = activation [4] -69.6% | Potency [7]
active: Potency [1] 21.8 µM | Potency [2] 101 µM | Potency [14] 9.75 µM | Potency [15] 13.8 µM | Potency [9] 48.9 µM | Potency [10] 12.3 µM | Potency [18] 48.9 µM | Potency [13] 17.3 µM

O=S1(=O)CC(Cl)(Cl)C(Cl)(Cl)C1
inactive: activity change, positive = activation [4] -79.8% | Potency [7] | Potency [13]
active: Potency [1] 3.89 µM | Potency [2] 25.3 µM | Potency [3] 15.4 µM | Potency [5] 6.92 µM | Potency [8] 6.16 µM | Potency [14] 1.95 µM | Potency [15] 4.9 µM | Potency [9] 8.71 µM | Potency [11] 11 µM | Potency [12] 6.16 µM | Potency [17] 9.77 µM | Potency [18] 6.92 µM

CCC(C)Nc1ccc(NC(C)CC)cc1 (stereo not drawn)
active: Potency [1] 12.5 µM | Potency [2] 23 µM | Potency [3] 6.23 µM | Potency [5] 17.7 µM | Potency [6] 4.45 µM | Potency [8] 17.7 µM | Potency [14] 12.5 µM | Potency [15] 4.45 µM | Potency [9] 19.9 µM | Potency [10] 3.97 µM | Potency [16] 17.7 µM | Potency [11] 35.3 µM | Potency [12] 17.7 µM | Potency [17] 22.3 µM | Potency [18] 17.7 µM | Potency [13] 19.9 µM
inactive: activity change, positive = activation [4] -80.2% | Potency [7]

CCN(CC)CCCC(C)Nc1c2ccc(Cl)cc2nc2ccc(OC)cc12 (stereo not drawn)
inactive: Potency [2] | Potency [7] | Potency [13]
active: Potency [1] 16.9 µM | Potency [5] 6.74 µM | Potency [6] 2.68 µM | Potency [8] 5.35 µM | Potency [14] 6.01 µM | Potency [15] 4.25 µM | Potency [10] 3.01 µM | Potency [16] 10.7 µM | Potency [11] 16.9 µM | Potency [17] 9.52 µM | Potency [18] 6.01 µM

O=C(OC[C@H]1O[C@@H](OC(=O)c2cc(O)c(O)c(OC(=O)c3cc(O)c(O)c(O)c3)c2)[C@H](OC(=O)c2cc(O)c(O)c(OC(=O)c3cc(O)c(O)c(O)c3)c2)[C@@H](OC(=O)c2cc(O)c(O)c(OC(=O)c3cc(O)c(O)c(O)c3)c2)[C@@H]1OC(=O)c1cc(O)c(O)c(OC(=O)c2cc(O)c(O)c(O)c2)c1)c1cc(O)c(O)c(OC(=O)c2cc(O)c(O)c(O)c2)c1
inactive: activity change, negative = cytotoxicity [1] -0.825% [at 15.8 µM] | Potency [2] | activity change, negative = cytotoxic [6] -17.3% [at 15.8 µM] | cytotoxicity increase [14] -40.6% [at 15.8 µM] | activity change, negative = cytotoxicity [15] -9.99% [at 15.8 µM] | activity change [16] -38.6% [at 15.8 µM, stronger effect = higher value] | cytotoxicity increase [11] -47.1% [at 15.8 µM] | cytotoxicity [17] -52.4% [at 15.8 µM] | cytotoxicity increase [18] -56% [at 15.8 µM] | activity change, negative = cytotoxicity [13] -3.48% [at 15.8 µM]

Nc1cc(C(F)(F)F)ccc1S
inactive: Potency [1] | Potency [2] | activity change, positive = activation [4] -31.1% [at 42.5 µM] | Potency [5] | Potency [7] | Potency [8] | Potency [14] | Potency [15] | Potency [9] | max response [10] 3.21% | Potency [16] | Potency [11] | Potency [12] | Potency [17] | Potency [18] | Potency [13]

CCCCCCCCCCCCCC[P+](CCCC)(CCCC)CCCC (tested in a mixture with another compound)
inactive: Potency [7] | Potency [13]
active: Potency [1] 15.6 µM | Potency [2] 3.6 µM | Potency [5] 19.6 µM | Potency [6] 0.553 µM | Potency [8] 19.6 µM | Potency [14] 15.6 µM | Potency [15] 8.76 µM | Potency [9] 19.6 µM | Potency [10] 0.349 µM | Potency [16] 17.5 µM | Potency [11] 19.6 µM | Potency [12] 19.6 µM | Potency [17] 15.6 µM | Potency [18] 13.9 µM

N=C1N=C(N)c2cc3ccccc3cc21
inactive: Potency [7] | Potency [13]
active: Potency [1] 15.5 µM | Potency [2] 127 µM | Potency [3] 68.6 µM | activity change, positive = activation [4] 2.31% | Potency [5] 47.6 µM [cytotoxic] | Potency [6] 19.5 µM | Potency [8] 24.5 µM [cytotoxic] | Potency [14] 54.9 µM | Potency [15] 27.5 µM | Potency [10] 32.1 µM | Potency [16] 54.9 µM | Potency [11] 43.6 µM | Potency [12] 24.5 µM | Potency [17] 24.5 µM | Potency [18] 24.5 µM

CCCCCCCCCCCC[N+](C)(C)CCCCCCCCCCCC
inactive: activity change, positive = activation [4] -72.6% | Potency [7] | Potency [13]
active: Potency [1] 21.9 µM | Potency [2] 28.4 µM | Potency [3] 13.7 µM | Potency [5] 7.76 µM | Potency [6] 5.49 µM | Potency [8] 6.92 µM | Potency [14] 17.4 µM | Potency [15] 11 µM | Potency [9] 12.3 µM | Potency [10] 3.89 µM | Potency [16] 15.5 µM | Potency [11] 9.77 µM | Potency [12] 7.76 µM | Potency [18] 7.76 µM
